Type in all cases: functional
Assay [1] addresses Solute carrier family 2, facilitated glucose transporter member 1 (Homo sapiens) (UniProt P11166). The assay can be described thus: ST_JUDE_LEISH: Cytotoxicity at 2uM final concentration against transgenic Leishmania Mexicana promastigotes LmGLUT1 that are glucose transport deficient and complemented with the human glucose transporter GLUT1. Activity is measured by DNA content using SYBR green in vitro.

The target of assay [2] is Hexose transporter 1 (Plasmodium falciparum) (UniProt O97467). Briefly: ST_JUDE_LEISH: Cytotoxicity at 2uM final concentration against transgenic Leishmania Mexicana promastigotes LmPfHT that are glucose transport deficient and complemented with the Plasmodium falciparum hexose transporter. Activity is measured by DNA content using SYBR green in vitro.
Assay [3] deals with Glucose transporter (Leishmania mexicana) (UniProt O61059). Briefly: ST_JUDE_LEISH: Cytotoxicity at 2uM final concentration against transgenic Leishmania Mexicana promastigotes LmGT2 that are glucose transport deficient and complemented with the L. Mexicana glucose transporter 2. Activity is measured by DNA content using SYBR green in vitro.

Solute carrier family 2, facilitated glucose transporter member 1 (Homo sapiens), sequence (P11166 whole entry): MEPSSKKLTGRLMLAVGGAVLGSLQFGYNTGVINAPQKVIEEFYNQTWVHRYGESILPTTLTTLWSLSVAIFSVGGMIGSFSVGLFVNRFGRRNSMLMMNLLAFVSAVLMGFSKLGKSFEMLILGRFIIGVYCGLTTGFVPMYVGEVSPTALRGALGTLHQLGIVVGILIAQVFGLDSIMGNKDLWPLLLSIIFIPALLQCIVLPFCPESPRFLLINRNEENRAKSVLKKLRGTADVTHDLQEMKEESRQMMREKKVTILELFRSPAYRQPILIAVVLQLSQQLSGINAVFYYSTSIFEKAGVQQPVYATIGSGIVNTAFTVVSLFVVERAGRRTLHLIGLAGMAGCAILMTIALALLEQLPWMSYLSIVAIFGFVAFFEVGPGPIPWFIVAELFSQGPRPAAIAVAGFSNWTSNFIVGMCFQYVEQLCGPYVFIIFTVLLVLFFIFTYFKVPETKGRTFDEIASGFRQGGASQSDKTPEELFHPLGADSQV

The inhibition is the relative decrease from the control value, in per cent. In the case of `O=C(Nc1ccc2c(c1)CNCC2)c1ccc(-c2ccc(Cl)cc2)cc1`, the inhibition in assay [1] was found to be 105%; in assay [2] it was 95.6%; in assay [3] it was 84%.

For the compound `CC(C)NCc1cc(Nc2ccnc3cc(Cl)ccc23)ccc1O`, the figures for the inhibition in assay [1], in assay [2] and in assay [3] were 0.05%, 1.48% and 1.69%, respectively.

As for `O=C(/C=C/c1ccc([N+](=O)[O-])cc1)N1CCC(NS(=O)(=O)c2cccc(C(F)(F)F)c2)CC1`, the inhibition was 3.4% in assay [1], 3% in assay [2] and 0.97% in assay [3].

In the case of `CCC(C)c1ccc(NC(=O)c2ccc(S(=O)(=O)Nc3ccc(OC)c(N4CCN(CC5CC5)CC4)c3)cc2)cc1` (stereo not drawn), the inhibition in assay [1] is 1.59%; in assay [2] it was -0.83%; in assay [3] it was -1.88%.

Take `O=C(NCc1cccc2ccccc12)C1CCCN(C(=O)c2ccc(O)c(-c3ccc(Cl)c(Cl)c3)c2)C1` (stereo not drawn): the inhibition in assay [1] turned out to be 1.68%; in assay [2], 1.11%; in assay [3], 1.88%.

Take `O=C(Nc1cccc(CN2CCCN(Cc3cccc(Cl)c3)CC2)c1)c1ccc(Cl)c(Cl)c1`: the figures for the inhibition in assay [1], in assay [2] and in assay [3] were 1.69%, 1.9% and 4.28%, respectively.

Take `COc1cc(-c2cc(-c3ccc(S(C)(=O)=O)cc3)cnc2N)ccc1O`: the inhibition in assay [1] came out at 6.13%; in assay [2], 6.34%; in assay [3], 9.19%.

For `CCN(CC)c1ccccc1CNC(=O)c1cc(Cl)c(N)cc1OC`, the inhibition in assay [1] is 9.4%; in assay [2], 9.03%; in assay [3], 8.59%.

Consider `COc1cc(CNC[C@@H](O)[C@H](Cc2ccccc2)NC(=O)c2cc(OC(C)C)cc(N3CCCCS3(=O)=O)c2)cc(OC)c1`, for which the inhibition stood at 2.15% in assay [1], 2.12% in assay [2] and 1.3% in assay [3].

As for `O=C(Nc1ccc2c(c1)OCO2)NC1CCN(c2ccnc(NCc3ccc(F)cc3)n2)CC1`, the figures for the inhibition in assay [1], in assay [2] and in assay [3] were 2.05%, 2.3% and 0.61%, respectively.

In the case of `Cc1cnc(CNCc2ccc(S(=O)(=O)Nc3ccc(Oc4cccc(Cl)c4)cc3)cc2)cn1`, the inhibition in assay [1] was 5.34%; in assay [2] it was 2.83%; in assay [3] it was 2.07%.

As to `CC(=O)Nc1ccc([N+](=O)[O-])c2c(Br)cccc12`, the inhibition in assay [1] is 8.2%; in assay [2], 8.74%; in assay [3], 10.4%.

On to `Fc1ccc2[nH]c(-c3ccc(-c4cccc(CN5CCN(c6ccncc6)CC5)c4)cc3)nc2c1`, for which the inhibition in assay [1] amounted to 2.37%; in assay [2], 1.42%; in assay [3] it was 4.07%.

As for `CC(=O)Nc1cccc(-c2cnc(N)c3cc(-c4ccc5c(c4)OCO5)ccc23)c1`, the inhibition in assay [1] stood at 7.5%; in assay [2], 7.74%; in assay [3], 5.76%.

For `Cc1onc(-c2ccccc2)c1C(=O)Nc1nc(-c2ccccn2)nc2ccsc12`, the inhibition in assay [1] stood at 2.38%; in assay [2], 1.96%; in assay [3] it was 0.03%.

Regarding `O=C(Nc1ccc(-c2cccc(-c3nc4cc(C(F)(F)F)ccc4[nH]3)c2)cc1)c1cccnc1`, the inhibition is 0.28% in assay [1], 0.06% in assay [2] and -1.11% in assay [3].

Turning to `COc1ccc(CNC2CCN(C)CC2)cc1-c1cccc(S(=O)(=O)NCc2ccccc2)c1`, the inhibition in assay [1] is 1.72%; in assay [2] it was 1.62%; in assay [3], 0.24%.

Take `Cc1ccc2sc(N3CCN(C(=O)c4ccc([N+](=O)[O-])o4)CC3)nc2c1C`: the results for the inhibition in assay [1], in assay [2] and in assay [3] were 44.5%, 44.3% and 13.7%, respectively.

Turning to `O=C(Nc1cccc(F)c1)NC1CCN(c2ccnc3cc(Cl)ccc23)CC1`, the results for the inhibition in assay [1], in assay [2] and in assay [3] were 2.51%, 1.28% and 1.75%, respectively.

With `Cc1ncccc1C(=O)Nc1cccc(-c2cccc(-c3nc4cc(C(F)(F)F)ccc4[nH]3)c2)c1`, the inhibition in assay [1] was 0.73%; in assay [2], 1.25%; in assay [3], -2.48%.

In the case of `O=C(N[C@@H](CC1CCCCC1)C(=O)NC1CCCCC1)c1ccc(O)c(-c2cccc(C(F)(F)F)c2)c1`, the inhibition was -2.73% in assay [1], -1.15% in assay [2] and -3.33% in assay [3].

`O=C(Nc1cccc(Cl)c1Cl)Nc1ccnc2ccccc12`: the inhibition was determined as 7.59% in assay [1], 7.42% in assay [2] and 5.95% in assay [3].

Take `CNS(=O)(=O)CCNCc1ccc(-c2ccc3ncnc(Nc4ccc(OCc5ccccc5)cc4)c3c2)o1`: the inhibition in assay [1] was 6.09%; in assay [2] it was 6.17%; in assay [3] it was 3.83%.

Turning to `COC(=O)c1cccc(CN(CCC(O)(C(F)(F)F)C(F)(F)F)C(=O)CC2CCCC2)c1`, the inhibition in assay [1] stood at 3.39%; in assay [2] it was 1.44%; in assay [3] it was 1.91%.

For `c1ccc2[nH]c(-c3ccc(-c4ccc(CNCCc5ccncc5)cc4)s3)nc2c1`, the figures for the inhibition in assay [1], in assay [2] and in assay [3] were 8.39%, 5.02% and 2.3%, respectively.

Regarding `COc1ccc2[nH]ccc(=NN=Cc3ccc(N(C)C)cc3)c2c1`, the inhibition in assay [1] is 2.69%; in assay [2] it was 3.94%; in assay [3] it was 0.57%.

`COc1ccc(Cn2ncc3c4c(N)nc(N)nc4ccc32)cc1OC`: the inhibition turned out to be 86.6% in assay [1], 82.8% in assay [2] and 73% in assay [3].

As for `CN(C)c1ccc(-c2ccc(C(=O)NC3CCN(Cc4ccccc4F)CC3)s2)cc1`, the inhibition in assay [1] was found to be 6.98%; in assay [2], 0.05%; in assay [3] it was 1.85%.

As for `CON=Cc1sc(CNCCCN=c2cc(O)c3ccccc3[nH]2)c(C)c1Br`, the figures for the inhibition in assay [1], in assay [2] and in assay [3] were 4.13%, 4.13% and 3.41%, respectively.

As for `Cc1cccc2nc(-c3ccc(-c4ccc(CNCc5cnn(-c6ccccc6)n5)cc4)s3)[nH]c12`, the inhibition in assay [1] was -1.78%; in assay [2], -1.57%; in assay [3], -1.83%.

`Cc1c(C)n(C2CCCCC2)c2ncnc(OC3CCN(CC(=O)NC4CC4)CC3)c12`: the inhibition in assay [1] was -0.52%; in assay [2] it was -3.58%; in assay [3], 1.68%.

`Cc1c(C(C)(C)C)ccc2nc(N)nc(N)c12`: the figures for the inhibition in assay [1], in assay [2] and in assay [3] were 64%, 63.5% and 56.6%, respectively.

Take `COc1ccc2nc3cc(Cl)ccc3c(NCCO)c2c1`: the inhibition in assay [1] is 2.8%; in assay [2], -1.06%; in assay [3] it was 2.4%.

In the case of `c1ccc(Cn2nnnc2-c2cccc(Nc3ccnc4cc(-c5nccs5)ccc34)c2)cc1`, the inhibition turned out to be 1.8% in assay [1], 2.17% in assay [2] and 1.96% in assay [3].

For `CN(C)CCOc1ccc(-c2cc(-c3ccc(Cl)c(O)c3)c(-c3ccnc(N)n3)o2)cc1`, the inhibition stood at 2.11% in assay [1], 2.73% in assay [2] and 3.05% in assay [3].

As to `CC(C)CCN1CCC(Oc2ccc(NC(=O)c3ccc4ncccc4c3)cc2Cl)C1` (stereo not drawn), the values for the inhibition in assay [1], in assay [2] and in assay [3] were 1.24%, 2.56% and 1.94%, respectively.
